# According to PubChem BioAssay AID588727 (Southern Research Specialized Biocontainment Screening …, 2011):
# The campaign covered roughly 350,000 compounds. About 450 (0.13%) were called active. No rule for the calls is given here. A selection follows. Entries with a potency or affinity are not part of this list.
# Assay: inhibitors of VEEV TC-83 cytopathic effect, confirmation, Vero cells (AID 588727)
# Settings: VEEV TC-83 cytopathic effect inhibition, at 20 µM
# [1] = stronger effect = higher value unless noted
# [2] = measured here: 10K pilot screen inhibition, stronger effect = higher value
structure (smiles),measurement,setting,value
CC(CCc1ccccc1)OS(N)(=O)=O (stereo unspecified),inhibition,[1],"0.425% [measured here: 10K pilot screen inhibition, stronger effect = higher value]"
same,outcome,[1],inactive
OC(COc1ccc(CNCCc2ccccc2F)cc1)CN1CCCCC1 (stereo unspecified),inhibition,[1],4.19% (inactive)
Cc1n[nH]c(C)c1CCNCc1ccc(OCC(O)CN2CCCCC2)cc1 (stereo unspecified),inhibition,[1],0.96% (inactive)
N/C(=N\OCc1ccc([N+](=O)[O-])cc1)c1ccccn1,inhibition,[1],0.33% (inactive)
CC(=O)Nc1ccccc1C(=O)OCC(=O)c1ccccc1Cl,inhibition,[1],"0.205% [measured here: 10K pilot screen inhibition, stronger effect = higher value]"
same,outcome,[1],inactive
CC(C)CC(=O)NCc1ccc2[nH]c3c(c2c1)CCCC3,inhibition,[1],1.23% (inactive)
CNC(=S)NCc1ccc2[nH]c3c(c2c1)CCCC3,inhibition,[1],0.13% (inactive)
CC(C)C[C@H]1CNC(=S)N1CC1CCN(CCCCc2ccccc2)CC1,inhibition,[1],inactive
COc1cccc(N2C(=O)C3CCCN3C2c2cccs2)c1 (stereo unspecified),inhibition,[1],1.22% (inactive)
O=C1C2CCCN2C(c2cccs2)N1c1ccc(F)cc1 (stereo unspecified),inhibition,[1],inactive
CN(c1ccc(OCC(=O)Nc2cc(Cl)ccc2C(=O)O)cc1)S(=O)(=O)c1ccc(F)cc1,inhibition,[1],1.87% (inactive)
CC(=O)Nc1ccc(S(=O)(=O)N(C)c2ccc(OCC(=O)Nc3ccccc3C(C)=O)cc2)cc1,inhibition,[1],11% (inactive)
CC(C)CN(C(=O)COc1ccc(C(C)(C)C)cc1)C1CCS(=O)(=O)C1 (stereo unspecified),inhibition,[1],12.2% (inactive)
CN(C)N=Nc1nc2c([nH]1)c(=O)n(C)c(=O)n2C,inhibition,[1],1.78% (inactive)
CN(C)N=Nc1nc2c(c(=O)n(C)c(=O)n2C)n1C,inhibition,[1],inactive
CN(C(=O)c1cccc(NC(=O)Cc2ccc(NC(=O)C3CCN(C(=O)C4CC4)CC3)cc2)c1)C1CCCCC1,inhibition,[1],0.89% (inactive)
O=C(CSc1nccn1-c1ccc(Cl)cc1)NCc1ccc2c(c1)OCO2,inhibition,[1],3.2% (inactive)
O=C(Cc1c(Cl)cccc1Cl)OCc1ccccn1,inhibition,[1],1.24% (inactive)
CCOC(=O)Cc1nnc(Nc2cccc(O)c2)c2ccccc12,inhibition,[1],4.42% (inactive)
O=C(CN(CC1CCCO1)C(=O)CNS(=O)(=O)c1ccc(Cl)cc1)NCc1ccc(F)cc1 (stereo unspecified),inhibition,[1],3.94% (inactive)
COc1cc2nc(N3CCN(c4cc(C)ccc4C)CC3)nc(N)c2cc1OC,inhibition,[1],inactive
COc1cc2nc(N3CCN(C(=O)c4ccco4)CC3)nc(N)c2cc1OC,inhibition,[1],23.2% (inactive)
COC(=O)C1CCN(C(=O)COC(=O)CC(NC(N)=O)c2ccc(Cl)cc2)CC1 (stereo unspecified),inhibition,[1],1.27% (inactive)
CSc1nnc2c(n1)OC(c1ccc(C(=O)O)cc1)N(C(C)=O)c1ccccc1-2 (stereo unspecified),inhibition,[1],0.04% (inactive)
COc1ccc(NC(=O)c2ccco2)c([N+](=O)[O-])c1,inhibition,[1],inactive
O=c1c2c([nH]c3ccccc13)CCCC2,inhibition,[1],0.1% (inactive)
O=c1c2c([nH]c3ccccc13)CCCCC2,inhibition,[1],2.45% (inactive)
Fc1ccc(NC(=S)NCc2ccc3c(c2)OCO3)cc1,inhibition,[1],1.24% (inactive)
COc1ccc(CCNC(=O)Cn2c(=O)oc3cc(Cl)ccc32)cc1OC,inhibition,[1],1.85% (inactive)
COCCNC(=O)/C(C#N)=C/C=C/c1ccccc1[N+](=O)[O-],inhibition,[1],55.2% (inactive)
N#C/C(=C\c1ccccc1[N+](=O)[O-])C(=O)NC1CCCCC1,inhibition,[1],6.23% (inactive)
CC1CCCCC1NC(=O)/C(C#N)=C/c1ccccc1F (stereo unspecified),inhibition,[1],10.5% (inactive)
O=C(/C=C/c1ccccc1[N+](=O)[O-])NC1CCCC1,inhibition,[1],inactive
Cc1ccc(-c2nn(-c3ccccc3)cc2/C=N/n2c(-c3ccncc3)n[nH]c2=S)cc1,inhibition,[1],0.07% (inactive)
COc1cc(C(=O)NNC(=O)CCOc2ccccc2)cc(OC)c1OC,inhibition,[1],inactive
O=C(COc1ccc(-c2ccccc2)cc1)NNC(=O)NC1CCCCC1,inhibition,[1],0.67% (inactive)
N#Cc1c(NC(=O)c2ccc(Cn3cc(Br)cn3)o2)sc2c1CCCCCC2,inhibition,[1],inactive
COCC1CCCCN1C(=O)c1cccc(OC2CCN(C(=O)C3CC3)CC2)c1 (stereo unspecified),inhibition,[1],inactive
COc1ccc(C(=O)NCc2ccc(F)cc2)cc1S(=O)(=O)N1CCCC1,inhibition,[1],10.6% (inactive)
Cc1cc(OC(=O)c2cc(Cl)nc3ccccc23)ccc1Cl,inhibition,[1],2.81% (inactive)
CSCCC(NS(=O)(=O)c1ccc2[nH]c(=O)c(=O)[nH]c2c1)C(=O)O (stereo unspecified),inhibition,[1],inactive
CCOC(=O)C1CCCc2c1[nH]c1ccc(Cl)cc21 (stereo unspecified),inhibition,[1],0.82% (inactive)
CCNC(=O)C1CCCc2c1[nH]c1ccc(Cl)cc21 (stereo unspecified),inhibition,stronger effect = higher value,0.89% (inactive)
same,inhibition,[2],1.04%
COc1ccc(-c2nn(-c3ccccc3)cc2/C=C/C(=O)N2CCOCC2)cc1OC,inhibition,[1],7.65% (inactive)
Cc1cc(C)cc(N(C(=O)c2ccc(Br)o2)C2C=CS(=O)(=O)C2)c1 (stereo unspecified),inhibition,[1],inactive
O=[N+]([O-])c1ccc(/C=N/Nc2nc(NCc3ccccc3)nc(N3CCOCC3)n2)cc1,inhibition,[1],3.18% (inactive)
O=[N+]([O-])c1cccc(/C=N/Nc2nc(NCc3ccccc3)nc(N3CCOCC3)n2)c1,inhibition,[1],2.74% (inactive)
COc1ccc2c(c1)OC[C@H]1[C@H]2N2C(=O)c3cc(Br)ccc3NC(=O)[C@@]2(C)[C@H]1c1ccccc1,inhibition,[1],1.07% (inactive)
O=c1[nH]ncc(N2CCCC2)c1Cl,inhibition,[1],inactive
CC(=O)c1cc(C)ccc1OC(=O)c1ccco1,inhibition,[1],inactive
CC(NC(=O)c1cccc(S(=O)(=O)N2CCN(Cc3ccccc3)CC2)c1)c1ccc(Br)cc1 (stereo unspecified),inhibition,[1],2.86% (inactive)
COc1ccc(NC(=O)CCCN2C(=O)/C(=C\c3ccco3)SC2=S)cc1,inhibition,[1],13.5% (inactive)
O=C(CCCN1C(=O)/C(=C/c2ccco2)SC1=S)Nc1cccc(C(=O)O)c1,inhibition,[1],11.7% (inactive)
O=C(CC(CC(=O)c1ccccc1)c1ccccc1)c1ccccc1,inhibition,[1],1.3% (inactive)
O=C(CC(C(=O)c1ccccc1)c1ccccc1)c1ccccc1 (stereo unspecified),inhibition,[1],12.6% (inactive)
CC(=O)N/C(=C/c1ccc(OS(=O)(=O)c2ccc(C)cc2)cc1)C(=O)NCCCO,inhibition,[1],inactive
CNC(=O)N1c2ccccc2C=Cc2ccccc21,inhibition,[1],1.28% (inactive)
NC(=O)N1c2ccccc2C=Cc2ccccc21,inhibition,[1],0.99% (inactive)
same,outcome,[1],inactive
COc1ccc(OCc2cc(C(=O)NCC(C)(C)N3CCOCC3)no2)c(Cl)c1,inhibition,[1],2.39% (inactive)
OC(COCc1cccs1)CN1CCN(c2cccc(Cl)c2)CC1 (stereo unspecified),inhibition,[1],inactive
Cc1ccc(/C=C/C(=O)c2ccccc2)cc1,inhibition,[1],inactive
Cc1ccc(C(=O)C=CC=Cc2ccccc2)cc1,inhibition,[1],inactive
Cn1cnc2c(SCc3ccccc3)ncnc21,inhibition,[1],inactive
CCCCn1cnc2c(SCc3ccccc3Cl)nc(N)nc21,inhibition,[1],6.5% (inactive)
OCCn1cnc2c(SCc3ccccc3)ncnc21,inhibition,[1],6.32% (inactive)
CC(C)Cn1cnc2c(SCc3ccccc3Cl)nc(N)nc21,inhibition,[1],9.3% (inactive)
CCC(C(=O)NCCCN1CCCC1=O)n1c2ccccc2c2nc(=O)cc(C)n21 (stereo unspecified),inhibition,[1],inactive
CC(C)C(C)NC(=O)CN1C(=O)NC(C)(c2ccc3ccccc3c2)C1=O (stereo unspecified),inhibition,[1],inactive
COCCn1c(SCC(=O)Nc2ccc(Cl)cn2)nc2ccccc21,inhibition,[1],2.54% (inactive)
COc1ccc(-n2c(SC(C)C(=O)Nc3ncc(Cl)cc3Cl)nc3ccccc32)cc1 (stereo unspecified),inhibition,[1],8.08% (inactive)
CC(Sc1nnc(-c2ccccc2)c(-c2ccccc2)n1)C(=O)Nc1ncc(Cl)cc1Cl (stereo unspecified),inhibition,[1],0.85% (inactive)
Cc1cc(SCC(=O)Nc2ncc(Cl)cc2Cl)nc2ccccc12,inhibition,[1],0.95% (inactive)
CCN(CC)S(=O)(=O)c1ccc(NN=c2c(=O)c3ccccc3c2=O)cc1,inhibition,[1],0.93% (inactive)
CCOC(=O)C1(CCOC)CCN(C(=O)Cc2ccsc2)CC1,inhibition,[1],0.57% (inactive)
CCOC(=O)c1cn(Cc2ccccc2)nc1-c1ccccc1,inhibition,[1],inactive
Cc1cccc(-n2c(C)cc(/C=N\NC(=O)c3ccco3)c2C)c1,inhibition,[1],1.2% (inactive)
Cc1cc(/C=N\NC(=O)c2cccs2)c(C)n1-c1ccc2ncccc2c1,inhibition,[1],11.1% (inactive)
COCCOC1CCN(C(=O)c2cc(COc3ccc(F)cc3F)on2)CC1,inhibition,[1],1.37% (inactive)
CCOC(=O)c1c2c(c(=S)n(-c3ccccc3)c1N)CCC2,inhibition,stronger effect = higher value,4.5% (inactive)
same,inhibition,[2],3.38%
CCOC(=O)c1c(SC)n(-c2ccccc2)c(=S)n(-c2ccccc2)c1=O,inhibition,[1],0.87% (inactive)
COc1ccc(CSC(=N)N)cc1[N+](=O)[O-],inhibition,[1],4.91% (inactive)
CCOc1ccc(CSC(=N)N)cc1[N+](=O)[O-],inhibition,[1],9.41% (inactive)
Nc1nc(N)nc(-c2cccc(Cl)c2)n1,inhibition,[1],1.28% (inactive)
COc1ccccc1CN1CCN(C(=O)c2cccc3ccccc23)CC1,inhibition,[1],inactive
Cc1cc2occ(CC(=O)Nc3nccs3)c2cc1C(C)C,inhibition,[1],0.63% (inactive)
Cc1ccc2c(CC(=O)Nc3nc(C)cs3)coc2c1,inhibition,[1],5.51% (inactive)
Cc1c(N(C)S(=O)(=O)c2cccc(C(=O)NCC3CCCO3)c2)c(=O)n(-c2ccccc2)n1C (stereo unspecified),inhibition,[1],1.98% (inactive)
NC(=O)C1CCN(C(=O)c2cc(S(=O)(=O)N3CCOCC3)c(Cl)cc2Cl)CC1,inhibition,[1],0.6% (inactive)
Cc1nn(-c2ccc(C(=O)O)cc2)c(=O)c2ccccc12,inhibition,[1],0.65% (inactive)
COc1ccc(CCNC(=O)CSc2nc(=O)[nH]c3c2CCC3)cc1OC,inhibition,[1],0.77% (inactive)
COc1ccc(CC(=O)OCC(=O)Nc2ncc(Cl)c(C)c2Cl)cc1,inhibition,[1],5.2% (inactive)
COc1ccccc1/C=C/C(=O)c1ccc(Cl)cc1,inhibition,[1],inactive
COc1ccccc1/C=C/C(=O)c1ccccc1,inhibition,[1],26.1% (inactive)
COc1ccccc1C(=O)N(Cc1ccco1)C1CCS(=O)(=O)C1 (stereo unspecified),inhibition,[1],0.87% (inactive)
CCCCNC(=O)[C@@H]1CCCN1S(=O)(=O)c1cccc2cccnc12,inhibition,[1],inactive
O=C(Cc1ccc(NC(=O)C2CCN(C(=O)c3ccccc3)CC2)cc1)Nc1cccc(C(=O)N2CCCC2)c1,inhibition,[1],inactive
